The campaign covered roughly 7,900 compounds. About 400 (5.1%) showed an effect of 50% or more. The sample holds strong results, similar compounds and a random draw of the others, so the mix is not that of the screen.

Chain of Parkinson's disease protein 7 (PARK7/DJ1) (Q99497 whole entry, looked up, the tested form may be a part): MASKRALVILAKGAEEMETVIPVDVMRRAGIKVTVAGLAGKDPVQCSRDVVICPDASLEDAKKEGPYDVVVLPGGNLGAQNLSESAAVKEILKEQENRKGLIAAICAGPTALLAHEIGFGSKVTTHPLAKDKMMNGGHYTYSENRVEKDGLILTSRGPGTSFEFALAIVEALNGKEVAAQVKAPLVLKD

The test concerns the target Parkinson's disease protein 7 (PARK7/DJ1) (human, UniProt Q99497). As to the kind of experiment: primary screen, percent inhibition; read as competition with a fluorescent probe by fluorescence polarization; higher = more effect of the substance. The conditions noted are these: 100 µM. As for the experimental part: The screen was conducted using the conditions as described above in 1536-well plates (Corning 3724) with a reaction volume of 8 μL per well. The compound library containing 7887 covalent fragments was purchased at Enamine Ltd. and received as 100 mM DMSO stocks in 384 well LDV Echo plates (Labcyte LP-0200). Stock solutions of 0.26 μM PARK7 and 80 nM JYQ-107 were prepared. Using a Labcyte Echo550 acoustic dispenser, 8 nL of the DMSO stock solution of the library compounds was transferred from the source plates into the empty 1536-well screening plates to obtain a 100 μM final compound concentration. Next, PARK7 (6 μL, final concentration 0.2 μM) was dispensed using a Biotek MultiflowFX liquid dispenser and incubated for 2 h, followed by dispensing the probe JYQ-107 (2 μL, final concentration 20 nM). After 2 h incubation, the FP signal was recorded on a BMG Labtech PHERAstar plate reader (λex/em 480/520 nm). The relative loss of FP signal compared with reference controls was used to calculate the remaining enzyme activity.
With `C=CC(=O)N1CCN(C(=O)c2cccc(Cl)c2)CC1`, the Inhibition % is 4.01%. The result for `N#Cc1ncn(CCCOc2ccc(Cl)cc2)n1` reads 9.73%. Regarding `COc1ccc(NC(=O)CCl)cc1S(=O)(=O)N(C)C`, the Inhibition % is 9.41%. Turning to `CC(C)CN1CCN(c2ccc(C#N)nc2)C(C)C1=O` (stereo not shown), the Inhibition % is 5.84%.

On to `O=C1OCCC1n1nnc(-c2ccc(F)cc2)n1` (stereo not shown), for which the Inhibition % stood at 4.53%.

As to `O=C(CCl)N1CCNCC1.O=C(O)C(F)(F)F`, the Inhibition % worked out at 7.16%. Take `CC(C)(C(=O)CCl)N1C(=O)c2ccccc2C1=O`: the Inhibition % amounted to 5.76%.

Turning to `C=CC(=O)N(Cc1cccc(-c2cccnc2)c1)C1CC1`, the Inhibition % amounted to 12.4%. Take `N#Cc1ccnc(C(F)(F)F)c1`: the Inhibition % amounted to 14.9%.

For the molecule `C=CC(=O)Nc1cn(C)nc1C1CC1`, the Inhibition % was determined as 10%.

For `O=S(=O)(F)c1ccc(S(=O)(=O)Nc2cccnc2O)cc1`, the Inhibition % was found to be 8.42%. Then `O=C(O)c1nccnc1S`, with 83.1%. Then `O=C(O)c1cccc(S(=O)(=O)F)c1`, with 95.1%; and `CC(c1ccc(Cl)cc1)N(C)C(=O)CCl` (stereo not shown), with 98%. The result for `C=CC(=O)N1CCC(c2cccc(C(F)(F)F)c2)C1` (stereo not shown) reads 10.4%; that for `CC(C)C1(c2ccccc2)CO1` (stereo not shown), 4.43%. Consider `O=S(=O)(F)CCn1nnc2ccccc21`, for which the Inhibition % stood at 8.8%. Regarding `Cc1ccc(C=C(C#N)C(N)=O)c(C)c1`, the Inhibition % amounted to 4.01%.

On to `O=C(Nc1ccccc1)C1CCN(C(=O)CCl)CC1`, for which the Inhibition % is on record as 12.6%. For the molecule `O=C(CCl)Nc1cccc(Br)c1`, the Inhibition % is given as 29.1%.

Consider `CN1CCN(C(=O)CCl)CC1.Cl`, for which the Inhibition % is reported as 1.98%. Regarding `C=CC(=O)Nc1cccc2c1CN(CC(C)C)C2`, the Inhibition % is recorded as 8.44%. On to `CC1(C)OB(c2ccnc3c(O)cccc23)OC1(C)C`, for which the Inhibition % is reported as 22.4%. On to `O=C(CCl)N1CCN(c2ccccc2[N+](=O)[O-])CC1`, for which the Inhibition % was 80.7%. In the case of `Cc1cc(C)cc(OC(=O)N2CCOCC2)c1`, the Inhibition % is 6.2%.

As for `Cc1ccc(NC(=O)CCl)cc1S(=O)(=O)N(C)C`, the Inhibition % came out at 10.4%. Regarding `Clc1ccccc1COCC1CO1` (stereo not shown), the Inhibition % came to 9.97%. Regarding `O=C(CCl)Nc1cccc(S(=O)(=O)N2CCOCC2)c1`, the Inhibition % was found to be 8.1%. Then `CSc1cc(C(=O)CCl)ccc1NC(C)=O`, with 5.59%; and `CN(C)C=C(C#N)c1ccccn1`, with 19.1%; and `C=CC(=O)NCc1ccc(CN2CCCCCC2)cc1`, with 13.2%.

For `C=CC(=O)NC1COC(C2CC2)C1` (stereo not shown), the Inhibition % turned out to be 4.28%. For `C=CC(=O)Nc1cccc(C(F)(F)F)c1`, the Inhibition % amounted to 9.31%. On to `CC1CC(Sc2ccccn2)C(=O)O1` (stereo not shown), for which the Inhibition % came to 5.37%. `Cc1cc(OC(F)F)ccc1B1OC(C)(C)C(C)(C)O1`: the Inhibition % was 3.76%. For `CN1Cc2cc(C(=O)CCl)ccc2NC1=O`, the Inhibition % worked out at 11.5%. With `CN1CCC(CNc2ccc(C#N)nc2)CC1`, the Inhibition % was found to be 1.29%. Turning to `CC(C)c1ccc(NC(=O)CCl)cc1`, the Inhibition % amounted to 95.8%.

Turning to `CC1(C)OB(c2cc3ccccc3cc2Br)OC1(C)C`, the Inhibition % amounted to 11.9%. In the case of `O=C(Cn1ncc2ccccc21)Nc1cccc(S(=O)(=O)F)c1`, the Inhibition % is reported as 94.6%. Then `Nc1cccc(OC2CC(=O)N2)c1` (stereo not shown), with 18.6%; and `C=CC(=O)Nc1ccc2c(c1)CCC(C)(C)O2`, with 6.26%. Consider `O=C(CCl)Nc1ccc(OCc2ccccc2)cc1`, for which the Inhibition % is on record as 28.9%.

As for `Cc1n[nH]c(C)c1CNc1ccc(Cl)c(C#N)n1`, the Inhibition % worked out at 1.98%.

In the case of `CCN(C(=O)CCl)C1CC1`, the Inhibition % worked out at 5.24%. Regarding `C=CC(=O)Nc1ccc2occc2c1`, the Inhibition % is 9.28%. With `N#CC(=Cc1ccc(-c2nc3ccccc3s2)o1)C(=O)O`, the Inhibition % amounted to 3.06%.

Regarding `Cc1noc(C2CCN(Cc3cc(C#N)n(C)c3)C2)n1` (stereo not shown), the Inhibition % worked out at 6.79%. For `O=C(CCl)NCc1ccc(C(=O)N2CCCC2)cc1`, the Inhibition % is 4.96%. As for `O=C(O)c1ccc(S(=O)(=O)F)cc1`, the Inhibition % turned out to be 49.1%.

As to `N#Cc1ccn(-c2ccccc2)n1`, the Inhibition % came out at 6.25%. `O=C(CCl)Nc1ccc(Cl)cc1C(=O)O`: the Inhibition % was 52.4%. Regarding `O=c1c2ccccc2ccn1CCS(=O)(=O)F`, the Inhibition % was 95.1%. With `CCC(=O)N1CCCC1C1CCCN1C1CCOC1=O` (stereo not shown), the Inhibition % is recorded as 8.79%. Then `COc1ccc(-c2nc(C#N)c(N3CCCC3)o2)cc1`, with 5.17%. Regarding `Cn1ncc(C(=O)Nc2cccc(S(=O)(=O)F)c2)c1C#N`, the Inhibition % worked out at 4.68%. `Cc1cnc2ccccc2c1S(=O)(=O)F`: the Inhibition % worked out at 95.2%. `Cc1cccnc1S`: the Inhibition % amounted to 12.6%.

Turning to `CCc1ccc(C=CS(=O)(=O)Nc2onc(C)c2C)cc1`, the Inhibition % is 4.3%. With `C#Cc1ccc(C=C(C#N)C(=O)Nc2ccncc2)cc1`, the Inhibition % stood at 73.3%. `CCCC(C#N)NS(=O)(=O)c1cccc(S(=O)(=O)F)c1` (stereo not shown): the Inhibition % came to 96.8%.

`O=C(CCl)NNC(=O)c1cc2c(s1)CCCC2`: the Inhibition % is recorded as 4.38%. Regarding `O=C(CCl)NCC#Cc1cccc(C(F)(F)F)c1`, the Inhibition % came out at 6.88%. Turning to `CC1(C)OB(C2CNC2)OC1(C)C.O=C(O)C(F)(F)F`, the Inhibition % is recorded as 11.6%.

For the origin of these results see paper PMC9574860, “Chemical Toolkit for PARK7: Potent, Selective, and High-Throughput” (Journal of Medicinal Chemistry, 2022).
